Test results as given in PubChem BioAssay.
Calls of active or inactive are those of the source. Unless noted, the rule behind the calls is not given here.

Legend:
[1] = anti-His antibody binders, primary screen, artefact control for SMM control protein annotation, biochemical, small-molecule microarray, 635 nm fluorescence (AID 1128); settings: anti-His Alexa647 antibody binding, higher = more signal;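 note: score merges feature fluorescence with signal-to-noise for each printed compound spot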
[2] = system: Human papillomavirus type 1a E7 protein (residues 1-88); test: HPV1a E7 small-molecule binders, primary screen, biochemical, small-molecule microarray, residues 1-88, 635 nm (AID 1129); settings: small-molecule microarray binding, fluorescence 635 nm; higher = more signal
[3] = biological target: Focal adhesion kinase 1 (Homo sapiens) (UniProt Q05397); test: small-molecule microarray binders of FAK, primary screen, biochemical, 635/667 nm fluorescence, BSA, DTT (AID 1130); settings: PTK2 binding, 635 nm fluorescence, higher = more signal;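 note: composite of spot emission at 667 nm and signal to noise over triplicate slides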
Focal adhesion kinase 1 (Homo sapiens), sequence (Q05397 whole entry, looked up): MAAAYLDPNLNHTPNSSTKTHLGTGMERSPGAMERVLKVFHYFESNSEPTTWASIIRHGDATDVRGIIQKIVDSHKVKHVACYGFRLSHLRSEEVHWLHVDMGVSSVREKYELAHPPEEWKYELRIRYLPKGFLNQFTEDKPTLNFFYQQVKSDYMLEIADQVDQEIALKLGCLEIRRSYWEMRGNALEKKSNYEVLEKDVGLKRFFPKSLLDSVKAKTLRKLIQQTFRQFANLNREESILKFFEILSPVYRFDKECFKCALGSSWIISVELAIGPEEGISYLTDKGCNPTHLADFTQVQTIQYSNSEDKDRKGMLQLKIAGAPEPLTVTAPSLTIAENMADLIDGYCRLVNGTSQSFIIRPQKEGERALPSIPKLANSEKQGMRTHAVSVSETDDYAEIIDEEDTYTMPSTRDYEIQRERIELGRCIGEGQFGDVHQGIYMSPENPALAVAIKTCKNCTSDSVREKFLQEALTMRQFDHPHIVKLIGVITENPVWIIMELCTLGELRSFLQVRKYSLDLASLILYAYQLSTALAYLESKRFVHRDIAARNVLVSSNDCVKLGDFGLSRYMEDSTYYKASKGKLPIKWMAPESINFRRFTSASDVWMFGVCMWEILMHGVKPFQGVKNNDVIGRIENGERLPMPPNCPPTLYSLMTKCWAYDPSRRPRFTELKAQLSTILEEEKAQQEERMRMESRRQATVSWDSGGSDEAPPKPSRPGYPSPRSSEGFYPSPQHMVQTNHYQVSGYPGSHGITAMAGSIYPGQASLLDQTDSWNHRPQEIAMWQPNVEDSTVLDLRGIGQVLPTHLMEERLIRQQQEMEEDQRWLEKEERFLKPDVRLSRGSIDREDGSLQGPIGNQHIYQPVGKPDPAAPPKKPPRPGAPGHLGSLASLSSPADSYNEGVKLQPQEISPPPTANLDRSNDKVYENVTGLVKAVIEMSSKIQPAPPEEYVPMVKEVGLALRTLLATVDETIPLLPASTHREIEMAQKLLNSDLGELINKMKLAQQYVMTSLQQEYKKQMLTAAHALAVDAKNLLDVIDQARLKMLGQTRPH

[4] = system: Fibrinogen (Alexa647-labelled); test: fibrinogen binders on compound microarrays, profiling panel, artefact control for SMM control-protein annotation, biochemical, small-molecule microarray, 635/667 nm fluorescence (AID 1131); settings: fibrinogen-A647 binding fluorescence, higher = more signal;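 note: z-score merges 667 nm fluorescence with per-spot signal-to-noise over triplicate slides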
[5] = biological target: Follistatin (Homo sapiens) (UniProt P19883); test: follistatin binders on small-molecule microarrays, primary screen, biochemical, small-molecule microarray, 635/667 nm fluorescence (AID 1132); settings: FST binding, 635 nm fluorescence, higher = more signal
Follistatin (Homo sapiens), sequence (P19883 whole entry, looked up): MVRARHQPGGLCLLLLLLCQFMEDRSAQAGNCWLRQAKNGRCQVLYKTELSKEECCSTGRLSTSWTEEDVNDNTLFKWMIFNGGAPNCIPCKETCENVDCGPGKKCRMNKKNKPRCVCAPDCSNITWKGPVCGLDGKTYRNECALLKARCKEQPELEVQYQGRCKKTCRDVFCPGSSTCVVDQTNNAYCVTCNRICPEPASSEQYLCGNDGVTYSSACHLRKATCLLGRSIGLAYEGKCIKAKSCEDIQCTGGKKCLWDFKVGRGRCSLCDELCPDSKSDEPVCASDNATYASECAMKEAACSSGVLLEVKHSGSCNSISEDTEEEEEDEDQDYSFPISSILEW

[6] = biological target: Fibroblast growth factor 2 (Homo sapiens) (UniProt P09038); test: FGF2 binders on small-molecule microarrays, primary screen, biochemical, small-molecule microarray, 635/667 nm fluorescence (AID 1133); settings: small-molecule microarray binding, FGF2, fluorescence 635/667; higher = more signal
Fibroblast growth factor 2 (Homo sapiens), sequence (P09038 whole entry, looked up): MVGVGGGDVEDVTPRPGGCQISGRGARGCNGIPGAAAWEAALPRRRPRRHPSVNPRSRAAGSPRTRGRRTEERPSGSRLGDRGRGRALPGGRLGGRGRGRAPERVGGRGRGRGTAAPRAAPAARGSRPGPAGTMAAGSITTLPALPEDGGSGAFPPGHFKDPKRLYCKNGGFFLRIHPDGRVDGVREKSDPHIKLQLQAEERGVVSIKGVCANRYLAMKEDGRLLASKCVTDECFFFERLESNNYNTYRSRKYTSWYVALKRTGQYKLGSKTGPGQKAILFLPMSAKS

[7] = mitochondrial membrane potential change in A549 cells, profiling panel, cell-based, JC-1 fluorescence, basal, 24 h, 100 nL (AID 1138); settings: higher = more signal;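 note: A549 lung adenocarcinoma cells under basal conditions with no added stimulus; test concentration not given here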
Lefty1 = Lefty1 binders on small-molecule microarrays, primary screen, biochemical, small-molecule microarray, 635/667 nm fluorescence (AID 1139); settings: small-molecule microarray binding, fluorescence 635/667; higher = more signal
[8] = system: wheat germ agglutinin (Triticum aestivum), Alexa647-labelled; test: wheat germ agglutinin binders on compound microarrays, profiling panel, artefact control for SMM control-protein annotation, biochemical, small-molecule microarray, 635/667 nm fluorescence (AID 1140); settings: WGA-A647 binding, 635 nm fluorescence, higher = more signal;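 note: score merges 667 nm feature emission with signal to noise over triplicate slides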
[9] = biological target: Luciferin 4-monooxygenase (Photinus pyralis) (UniProt P08659); test: firefly luciferase enzyme inhibitors, primary screen, biochemical, luminescence, purified enzyme, 2006 set (AID 1141); settings: SteadyGlo luminescence, 30 min, higher = more signal, called active from +8 up or from −8 down;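 note: cell-free assay with purified firefly luciferase at 100 ng per well in PBS; test concentration not given here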
Luciferin 4-monooxygenase (Photinus pyralis), sequence (P08659 whole entry, looked up): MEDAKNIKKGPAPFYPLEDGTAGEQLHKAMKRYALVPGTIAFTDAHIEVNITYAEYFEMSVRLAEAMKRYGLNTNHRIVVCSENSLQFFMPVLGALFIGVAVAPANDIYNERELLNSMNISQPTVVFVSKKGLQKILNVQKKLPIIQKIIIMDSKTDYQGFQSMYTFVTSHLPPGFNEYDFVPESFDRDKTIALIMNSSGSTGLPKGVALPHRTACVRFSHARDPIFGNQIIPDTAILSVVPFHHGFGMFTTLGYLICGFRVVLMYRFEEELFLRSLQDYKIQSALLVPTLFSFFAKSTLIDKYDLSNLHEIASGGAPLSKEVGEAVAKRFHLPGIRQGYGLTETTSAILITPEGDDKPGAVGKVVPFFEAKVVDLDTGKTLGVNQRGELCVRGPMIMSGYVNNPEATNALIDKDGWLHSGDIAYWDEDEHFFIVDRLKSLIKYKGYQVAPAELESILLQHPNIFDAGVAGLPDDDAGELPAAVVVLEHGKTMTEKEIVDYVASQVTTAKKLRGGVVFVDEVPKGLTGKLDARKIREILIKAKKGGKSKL

[10] = system: Wnt5a (protein binding on small-molecule microarray); test: Wnt5a binders on small-molecule microarray, primary screen, biophysical, 635/667 nm fluorescence (AID 1142); settings: 635 nm fluorescence, higher = more signal;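 note: fluorescence read at 667 nm with signal to noise per printed feature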
[11] = cell viability in Huh7 cells, primary screen, cytotoxicity control for HCV replication inhibitor project, CellTiter-Glo luminescence, basal, 48 h (AID 1143); settings: Huh7 HCV replicon, higher = more signal, called active from +8 up or from −8 down;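 note: Huh7 hepatoma cells carrying a hepatitis C replication reporter with no stimulus; test concentration not given here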
[12] = P. aeruginosa biofilm formation inhibitors, primary screen, PAO1 strain, BacTiter-Glo luminescence, LB-PBS (AID 1144); settings: 12 h, higher = more signal
[13] = CREB reporter modulators without forskolin, primary screen, cell-based, PC12, CRE-LacZ reporter, unstimulated (AID 1145); settings: no forskolin, luminescence, 4.5 h, higher = more signal, called active from +8 up or from −8 down
[14] = CREB reporter modulators under forskolin, primary screen, cell-based, PC12, CRE-LacZ reporter, forskolin-stimulated (AID 1146); settings: luminescence, 4.5 h, higher = more signal, called active from +8 up or from −8 down;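 note: PC12 cells with 6xCRE LacZ reporter stimulated by forskolin 10 µM; beta-galactosidase reporter signal reflecting CREB driven transcription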
[15] = biological target: Streptavidin (Streptomyces avidinii) (UniProt P22629); test: streptavidin binders on small-molecule microarray, primary screen, artefact control for SMM compound annotation, biophysical, 635/667 nm fluorescence (AID 1147); settings: streptavidin binding, higher = more signal;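 note: signal reflects streptavidin binding to arrayed compounds as a control protein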
Streptavidin (Streptomyces avidinii), sequence (P22629 whole entry, looked up): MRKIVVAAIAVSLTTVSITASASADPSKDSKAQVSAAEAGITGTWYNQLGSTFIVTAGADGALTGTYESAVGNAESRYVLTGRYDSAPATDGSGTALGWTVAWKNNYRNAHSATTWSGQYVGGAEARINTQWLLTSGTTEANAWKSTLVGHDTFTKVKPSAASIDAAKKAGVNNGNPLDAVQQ

[16] = small-molecule binders of probe aInhba, primary screen, biochemical, small-molecule microarray, 635/667 nm fluorescence (AID 1148); settings: higher = more signal;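 note: score merges 667nm spot fluorescence with signal-to-noise for antibody binding to printed compounds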
Torsin-1A (Homo sapiens) [17] = biological target: Torsin-1A (Homo sapiens) (UniProt O14656); test: torsin A binders from cell lysate, primary screen, small-molecule microarray, wild-type, 635/667 nm (AID 1149); settings: COS7 hTOR1A-WT lysate, 635 nm fluorescence, higher = more signal
Torsin-1A (Homo sapiens), sequence (O14656 whole entry, looked up): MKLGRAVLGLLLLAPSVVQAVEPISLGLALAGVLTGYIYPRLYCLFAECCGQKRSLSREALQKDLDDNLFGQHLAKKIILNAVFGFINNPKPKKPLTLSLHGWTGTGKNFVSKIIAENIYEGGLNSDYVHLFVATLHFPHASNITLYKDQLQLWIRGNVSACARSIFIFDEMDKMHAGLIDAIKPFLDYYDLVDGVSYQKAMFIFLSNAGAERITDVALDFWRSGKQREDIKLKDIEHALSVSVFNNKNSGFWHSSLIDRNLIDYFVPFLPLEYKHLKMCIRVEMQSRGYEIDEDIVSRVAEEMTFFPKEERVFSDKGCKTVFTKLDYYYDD

Torsin-1A (Homo sapiens) [18] = biological target: Torsin-1A (Homo sapiens) (UniProt O14656); test: small-molecule binders of mutant TOR1A in lysate, primary screen, cell lysate, small-molecule microarray, COS7 lysate, 635/667 nm fluorescence (AID 1150); settings: COS7 hTOR1A mutant lysate, 635 nm fluorescence, higher = more signal;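 note: score pools 667 nm emission and signal to noise measuring lysate protein binding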
[19] = system: Sonic hedgehog protein (Shh); test: small-molecule binders of Shh protein, primary screen, biochemical, small-molecule microarray, 635/667 nm fluorescence (AID 1151); settings: small-molecule microarray binding, 635 nm fluorescence; higher = more signal;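 note: Shh protein binding to compounds spotted on small-molecule microarray slides; score combines spot fluorescence intensity with signal-to-noise across triplicate slides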

Row | Structure (SMILES) | composite z-score [1] | composite z-score [2] | composite z-score [3] | composite z-score [4] | composite z-score [5] | composite z-score [6] | z-score [7] | composite z-score (Lefty1) | composite z-score [8] | z-score [9] | composite z-score [10] | z-score [11] | z-score [12] | z-score [13] | z-score [14] | composite z-score [15] | composite z-score [16] | composite z-score (Torsin-1A (Homo sapiens) [17]) | composite z-score (Torsin-1A (Homo sapiens) [18]) | composite z-score [19]
1 | CC(C)C(=C=CC[C@@H](O)c1ccccc1OCCO)C[C@@H](O)c1cc(Cl)cc(Cl)c1O | 1.46 | 1.23 | -0.14 | 0.88 | 1.38 | 0.964 | -1.35 | 1.58 | 0.54 | -1 (inactive) | 0.532 | -3.43 (inactive) | 0.519 (inactive) | 3.25 (inactive) | 0.266 (inactive) | 1.05 | 0.0622 | 1.44 | 0.86 | 2.11
2 | C=CCC(OC(C)=O)[C@@H]1[C@@H](N(Cc2ccc(-c3ccccc3)cc2)C(=O)c2ccc(-c3ccccc3)cc2)c2cc(OCCCO)ccc2N1C(=O)c1ccc2ccccc2n1 (stereo not given in full) | -0.513 | 0.907 | 0.879 | -0.239 | 0.548 | 0.051 | 1.61 | -0.101 | 0.152 | -1.46 (inactive) | -0.0949 | 0.115 (inactive) | 0.196 (inactive) | 0.992 (inactive) | 0.705 (inactive) | 0.21 | 0.333 | -0.178 | 0.342 | 0.767
3 | CN(C)C(=O)[C@@]1(CCS(=O)(=O)c2ccccc2)N=C(c2ccc(OCCCO)cc2)O[C@H]1c1ccccc1N=[N+]=[N-] | 0.838 | 1.25 | 0.601 | 1 | 1.1 | 0.58 | 0.371 | 0.267 | 0.371 | -11 (active) | 1 | -3.2 (inactive) | 1.75 (inactive) | 0.447 (inactive) | -1.37 (inactive) | 1.82 | 0.0569 | 0.155 | 0.797 | -0.337
4 | C[C@@H](OCc1ccccc1)C1NC(=O)[C@@]23C(=O)N[C@@H](Cc4ccccc4)C2[C@H](C)[C@@]2(C)O[C@H]2C3/C=C/C/C=C\CNC(=O)[C@H](Cc2ccccc2)NC1=O (stereo not given in full) | 0.276 | -0.197 | -0.422 | 0.569 | 0.793 | 0.803 | -0.227 | 0.557 | -0.228 | -3.26 (inactive) | -0.0187 | -3.97 (inactive) | 0.541 (inactive) | 5.48 (inactive) | -0.164 (inactive) | -0.85 | 0.0131 | -0.258 | 0.293 | 1.07
5 | CCC(CC)C(O)C1C=CC2C(=O)N(C)C(=O)C2N1N1CCCCC1 (stereo not given) | 2.05 | 1.23 | -0.0333 | 0.967 | 1.33 | 0.406 | 0.309 | 0.831 | 1.12 | -0.203 (inactive) | 0.323 | 0.374 (inactive) | -0.328 (inactive) | 0.0501 (inactive) | 1.06 (inactive) | 1.51 | 0.3 | 0.504 | 0.844 | 0.959
6 | [N-]=[N+]=NCc1ccccc1C[C@]1(C(=O)N2CCOCC2)N=C(c2ccc(OCCCO)cc2)O[C@H]1c1ccccc1CN=[N+]=[N-] | 2.97 | 1.25 | 0.681 | 0.963 | 1.3 | 1.92 | 1.68 | -0.232 | 1 | -1.25 (inactive) | 1.42 | -3.43 (inactive) | -0.52 (inactive) | 0.778 (inactive) | -1.32 (inactive) | 1.24 | 1.28 | 0.3 | 0.863 | -0.0561
7 | C=CCC(OC(C)=O)[C@@H]1[C@@H](N(Cc2cccc3ccccc23)C(=O)c2ccc(-c3ccccc3)cc2)c2cc(OCCCO)ccc2N1C(=O)c1ccc2ccccc2n1 (stereo not given in full) | 0.112 | 0.263 | 0.0785 | 0.677 | 0.537 | -0.0329 | -0.0419 | 0.752 | 0.922 | 0.222 (inactive) | -0.133 | -0.205 (inactive) | 0.409 (inactive) | 0.106 (inactive) | 0.481 (inactive) | 0.582 | 0.195 | 0.178 | 0.309 | 0.664
8 | CC(C)C[C@@H]1NC(=O)[C@H]2C[C@@H](C(=O)NCCCCCCNC(=O)CS)[C@@H](c3ccc(O)cc3)N2C1=O | 2.26 | 1.22 | 0.87 | 0.0675 | 1.3 | 1.78 | -1.02 | 0.543 | 0.0059 | -0.938 (inactive) | 0.472 | 1.03 (inactive) | -1.02 (inactive) | -0.805 (inactive) | -0.732 (inactive) | -0.406 | -0.179 | 1 | 0.766 | 1.84
9 | COc1ccc([Si](C)(C)[C@H]2[C@H](CC(=O)N3Cc4ccccc4C[C@H]3CO)O[C@@]3(C(=O)N(Cc4cccc(N5C(=O)c6cccc7cccc5c67)c4)c4ccccc43)[C@@H]2C)cc1 | 0.577 | 1.16 | 0.463 | -0.0297 | 1.18 | 1.59 | 1.03 | 1.53 | 0.108 | -1.53 (inactive) | 0.862 | -4.55 (inactive) | -0.765 (inactive) | 11 (active) | -1.41 (inactive) | 0.159 | -0.0107 | 1.39 | 0.736 | 2.23
10 | COCCOC(=O)N1C(=O)[C@@]2(c3cc(C#CC4(O)CCCCCC4)ccc31)[C@H](C(=O)N1CCc3cc(OC)c(OC)cc3C1)[C@H]1C(=O)O[C@H](c3ccccc3)[C@H](c3ccccc3)N1[C@@H]2c1ccc(O)cc1 | 2.17 | 1.23 | 0.427 | 0.853 | 1.26 | 1.1 | -0.791 | 0.594 | 0.972 | -0.604 (inactive) | 0.869 | -1.83 (inactive) | 0.0231 (inactive) | 1.68 (inactive) | 8.06 (active) | 0.398 | 0.306 | 1.25 | 0.538 | 0.774
